According to PubChem BioAssay AID720533 (National Center for Advancing Translational Sciences (NCATS), 2013):
Out of some 18,000 compounds screened, about 750 (4.2%) were called active. A call without a number means that no potency is given here. Inconclusive results (about 13%) are left out. This excerpt belongs to a sample that is enriched for actives. Unmarked numbers belong to inactive results. The call rests on the fitted dose curve; tested in HEK293 cells.

Experiment: qHTS for Inhibitors of binding or entry into cells for Lassa Virus
Conditions: Lassa virus pseudotyped entry inhibition, cell-based qHTS; series mostly up to 49.2 µM
Potency means the concentration at half of the fitted maximal effect.

| SMILES | activity change, negative = inhibition | Potency |
| --- | --- | --- |
| CC(C)C[C@@H](CC(=O)N[C@@H](CCC(=O)O)CC(=O)O)NC(=O)[C@@H]1CCCC[C@H]1NC(=O)C[C@@H](NC(=O)C[C@H](Cc1c[nH]c2ccccc12)NC(=O)[C@@H]1CCCC[C@H]1N)C(C)C | inactive |  |
| C=CCOC(=O)N[C@@H](CC(C)C)C(C(=O)OC)=C(C)NCc1ccccc1 | -29.4% [at 8.59 µM] |  |
| CCCCCCCC/C=C\CCCCCCCC(=O)NCC(=O)O | inactive |  |
| CCOC(=O)[C@H](CCc1ccccc1)N[C@@H](C)C(=O)N1CC2(C[C@H]1C(=O)O)SCCS2 | inactive |  |
| CC1=C[C@H]2c3ccccc3C[C@H]2CO[C@]12C(=O)N(Cc1ccc(Br)cc1)c1ccccc12 | 16.7% [at 8.59 µM] |  |
| O=C(O)C1=CCCN(CCON=C(c2ccccc2)c2ccccc2)C1 | inactive |  |
| Cc1csc(-c2coc3cc(O[C@@H]4O[C@H](CO)[C@@H](O)[C@@H](O)[C@H]4O)ccc3c2=O)n1 | inactive |  |
| Brc1ccc(C2=NCCC(c3ccccc3)O2)cc1 (stereo unspecified) | inactive |  |
| C=CCN1C(=O)[C@]2(OCCC=C[C@H]2C)c2ccccc21 | -16.5% [at 8.59 µM] |  |
| Cc1cccc(CNc2ccnc(-c3cccnc3)n2)c1 | inactive |  |
| CC(=O)c1c(O)c(C)c(O)c(Cc2c(O)c3c(c(C(=O)/C=C/c4ccccc4)c2O)OC(C)(C)C=C3)c1O | inactive |  |
| CO[C@@H]1C[C@@H](C[C@H]2CC[C@H](C)[C@@H]([C@@H](C)C(=O)O)O2)O[C@]2(O[C@](C)([C@H]3CC[C@@](C)(C4OC([C@H]5O[C@@](O)(CO)[C@H](C)C[C@@H]5C)C[C@@H]4C)O3)C[C@H]2C)[C@@H]1C (stereo partly specified) |  | 3.16 µM (active) |
| COc1ccc([C@@H](NC(=O)C(F)(F)F)C2CCCC=C2c2ccccc2)cc1OC (stereo partly specified) | -11.1% [at 8.59 µM] |  |
| CCC1(C2CCN(Cc3cccnc3)CC2)NC(=O)N(CC2COc3ccccc3O2)C1=O (stereo unspecified) | inactive |  |
| CCN(CC)CCCN=C1NC(c2ccccc2)C(C(=O)OC)=C(C)N1CC (stereo unspecified) | 9.38% [at 8.59 µM] |  |
| COc1ccccc1-c1ccnc(-n2ncc(C(=O)NCCCN3CCOCC3)c2C)n1 | inactive |  |
| O=C(/C=C/c1cccc(F)c1)NC1CC1 | inactive |  |
| COc1ccccc1N1CCN(CCN2C(=O)c3ccccc3C(C)(C)C2=O)CC1 | inactive |  |
| O=C1C(c2ccccn2)=[N+]([O-])c2ccccc21 | inactive |  |
| CC(C)(Cc1c[nH]c2ccc(Cl)cc12)NCCOc1ccccc1OCC1CC1 |  | 28.2 µM (active) |
| Nc1nc2[nH]c(=O)c(=O)[nH]c2c(=O)[nH]1 | inactive |  |
| C[C@H]1CCC[C@@]2(C)CCCC[C@]12O | inactive |  |
| NS(=O)(=O)c1ccc(N=Nc2c(O)[nH]c3cccc(CCc4ccncc4)c23)cc1 | inactive |  |
| Cc1ccc(/C(=C/CN2CCCC2)c2ccccn2)cc1 | inactive |  |
| CC(C)[C@@H](CO[Si](C)(C)C(C)(C)C)N1C[C@@H](N2CCCC2)CS1(=O)=O | inactive |  |
| C=CC1=C2C=C(C3CC3)N(C(CO)CO)C=C2C(=O)C(C)(OC(=O)c2ccco2)C1=O (stereo unspecified) | 4.32% [at 8.59 µM] |  |

| SMILES | activity change, negative = inhibition | Potency |
| --- | --- | --- |
| O=C1OCCN1C(=O)[C@H]1[C@H](c2ccc(F)cc2)C(c2ccccc2)=NN1c1ccc(Br)cc1 | inactive |  |
| C=CCOC(=O)C(=C)C | inactive |  |
| C=O | inactive |  |
| CC[C@H](C)[C@H](NC(=O)[C@H](CCCNC(=N)N)NC(=O)[C@H](CCCNC(=N)N)NC(=O)[C@H](CC(C)C)NC(=O)[C@H](Cc1ccccc1)NC(=O)CNC(=O)CNC(=O)[C@@H](N)Cc1ccc(O)cc1)C(=O)N[C@@H](CCCNC(=N)N)C(=O)N1CCC[C@H]1C(=O)N[C@@H](CCCCN)C(=O)N[C@@H](CC(C)C)C(=O)N[C@@H](CCCCN)C(=O)N[C@@H](Cc1c[nH]c2ccccc12)C(=O)N[C@@H](CC(=O)O)C(=O)N[C@@H](CC(N)=O)C(=O)N[C@@H](CCC(N)=O)C(=O)O | inactive |  |
| CCCCC/C=C\C/C=C\CCCCCCCCCC(=O)NCC(=O)O | inactive |  |
| CC(=O)Oc1c2c(c3c(c1CC=C(C)C)O[C@@]14C(=CC5CC1C(C)(C)OC4(C/C=C(\C)C(=O)O)C5=O)C3=O)OC(C)(CCC=C(C)C)C=C2 (stereo partly specified) |  | 6.31 µM (active) |
| COC1=C[C@H](C(=O)NCc2ccccc2)[C@@]2(C)Cc3ccccc3[C@@H]2CC1=O | -4.25% [at 8.59 µM] |  |
| C=C(C(C)=O)C(O)c1cccs1 (stereo unspecified) | inactive |  |
| CS(=O)(=O)c1ccc(Oc2nccc(-c3c(-c4ccc(F)cc4)ncn3C3CCNCC3)n2)cc1 | inactive |  |
| Fc1cccc(/C=N\N=C/c2cccc(F)c2)c1 | inactive |  |
| CCCCN1C[C@H](c2ccc(Br)cc2)[C@@H](CC(=O)Nc2ccc(Br)cc2)C1=O | inactive |  |
| OCCN1CCN(CC/C=C2\c3ccccc3Sc3ccc(C(F)(F)F)cc32)CC1 | inactive |  |
| CC(=O)OCC(COC(C)=O)OC(C)=O | inactive |  |
| C=CC1=C2C=C(C3CC3)N(CC(C)C)C=C2C(=O)C(C)(OC(=O)c2ccco2)C1=O (stereo unspecified) | -4.02% [at 8.59 µM] |  |
| CC(=O)OCC(=O)[C@@]1(O)CCC2C3CCC4=CC(=O)CC[C@@]4(C)[C@]3(F)C(O)C[C@]21C (stereo partly specified) | inactive |  |
| CCCCCCCC1=Cc2ccc(F)cc2C(C(C(=O)OC)C(=O)OC)N1C(=O)OC (stereo unspecified) | inactive |  |
| CC(C)CNc1cccc2c1S(=O)(=O)N[C@H](CC(C)C)CO2 | inactive |  |
| CCS(=O)(=O)N(C)[C@@H]1c2cc(C#N)ccc2OC(C)(C)[C@H]1O | inactive |  |
| C=C(C)C(O)C=CC=Cc1ccccc1 (stereo unspecified) | 46.4% [at 8.59 µM] |  |
| CCCCC/C=C\C/C=C\C/C=C\CCCCCCC(N)=O | inactive |  |
| CC(=O)OC[C@H]1O[C@H](C#CCCCc2ccccc2)C=C[C@H]1OC(C)=O | -26.7% [at 8.59 µM] |  |
| CCCCC[C@H](O)/C=C/[C@@H]1[C@@H](CC(=O)CCC(=O)O)[C@@H](O)C[C@H]1O | inactive |  |
| CCCc1c2oc(C(=O)O)cc(=O)c2cc2c(=O)cc(C(=O)O)n(CC)c12 | inactive |  |
| CCCCC/C=C\C[C@H](O)/C=C/C=C/C=C/[C@@H](O)CCCC(=O)O | inactive |  |
| CN1CCCCCC1C(=O)NCCN1Cc2ccccc2OC(c2ccsc2)C1 (stereo unspecified) | inactive |  |
